# Source: PubChem (National Center for Advancing Translational Sciences (NCATS))
# Most compounds without a hit are left out; they make up all but 2.3% or so of the library.
# AmpC inh no detg – blocks E. coli AmpC beta-lactamase in detergent-free assay; P00811; AmpC nitrocefin hydrolysis, absorbance 480 nm, 0.0001% Triton; Potency, µM (highest dose often 57.1 µM), for the others: at the top dose activity change, negative = inhibition, hits mostly inhibitors; actives 0.52% (n = 330,000); AID 485341;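 further: plate controls were no compound for no effect and no enzyme for full effect; nearly all actives have a fitted effect of over 20% in size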
# Target sequence (P00811 whole entry, looked up): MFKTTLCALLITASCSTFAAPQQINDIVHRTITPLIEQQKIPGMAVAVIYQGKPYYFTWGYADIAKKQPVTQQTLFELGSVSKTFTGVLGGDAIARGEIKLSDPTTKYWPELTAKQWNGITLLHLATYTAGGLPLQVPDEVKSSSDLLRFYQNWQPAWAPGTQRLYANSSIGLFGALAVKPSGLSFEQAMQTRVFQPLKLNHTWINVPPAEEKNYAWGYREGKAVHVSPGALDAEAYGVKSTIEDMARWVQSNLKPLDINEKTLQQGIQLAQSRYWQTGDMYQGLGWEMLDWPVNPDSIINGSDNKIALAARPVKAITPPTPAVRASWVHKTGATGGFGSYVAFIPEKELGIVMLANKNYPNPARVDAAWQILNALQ
#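 AmpC (5.3 nM in the dispensed reagent) in 20 mM phosphate pH 7.0 with 0.01% (detergent screen) or 0.0001% Triton X-100 was preincubated with compounds for 15 min at room temperature. Nitrocefin was then added from an 800 uM solution, and hydrolysis was followed at 480 nm.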
# LASV entry inh – inhibitors of Lassa virus binding or cell entry. Lassa virus pseudotype entry inhibition, cell reporter. Potency, µM (top dose mostly 37.9 µM), for inactives: at the highest dose activity change, negative = inhibition, usual class: inhibitors. actives 1.2% (n = 300,000). AID 540256; calls by dose curve; tested in HEK293 cells; further: nearly all actives have a fitted effect of over 50% in size
# AMA1-RON2 inh – inhibitors of Plasmodium falciparum AMA1-RON2 interaction | AID 720542 | AlphaScreen AMA1-biotinylated RON2 peptide binding | actives 0.2% (n = 360,000) | Potency, µM (doses to about 58.2 µM), without a hit: top-dose activity change, negative = inhibition, usual class: inhibitors;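 further: 0% = vehicle wells and -100% = peptide control; nearly all actives have a fitted effect of over 45% in size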
#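 AMA1 (3D7) with his tag at 25 nM final met compounds first, then biotinylated RON2 peptide at 25 nM; detection used donor plus acceptor beads, 10 µg/mL apiece, read by AlphaScreen after 30 min at room temperature.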
# AmpC detergent – inhibitors of E. coli AmpC beta-lactamase with detergent; Potency, µM (top dose mostly 114 µM), for the others: at the highest dose activity change, negative = inhibition, usual class: inhibitors; P00811; AmpC hydrolysis of nitrocefin, absorbance 480 nm, 0.01% Triton; AID 485294; actives 0.041% (n = 370,000);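 further: 0% = no-compound wells and -100% = no-enzyme wells; nearly all actives have a fitted effect of over 25% in size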
#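 AmpC (5.3 nM in the dispensed reagent) in 20 mM phosphate pH 7.0 with 0.01% (detergent screen) or 0.0001% Triton X-100 was preincubated with compounds for 15 min at room temperature. Nitrocefin was then added from an 800 uM solution, and hydrolysis was followed at 480 nm.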
# MARV entry inh – Marburg virus entry inhibition | Marburg virus pseudotyped entry inhibition, cell reporter | Potency, µM (series often up to 37.8 µM), for inactives: at the highest dose activity change, negative = inhibition, usual class: inhibitors | actives 1.8% (n = 300,000) | AID 540276; calls by dose curve; tested in HEK293 cells
# The depositor's hits bear a star; ? = inconclusive; . = not tested or not shown; [ ] = another dose, or the depositor's remark. Unless noted, the call rests on the fitted dose curve; in most records, active means well fitted curve in the direction sought with a large enough effect; inconclusive means small, poorly fitted or top-dose-only effect, or another doubt; inactive means no such curve, though single readings can be large; an effect the other way counts as inactive or inconclusive. Unless noted, on the % scale 0 is the no-effect control and ±100 the full control effect; potency means the concentration at half of the fitted maximal effect.
SMILES,AmpC inh no detg,LASV entry inh,AMA1-RON2 inh,AmpC detergent,MARV entry inh
C=CC1=C2C=C(C3CC3)N(C3CCCC3)C=C2C(=O)C(C)(OC(=O)c2ccco2)C1=O (configuration not stated),.,.,.,.,21%[14.2 µM]
Cc1cc(C)c2cc(CN(CCN3CCCC3)C(=O)Nc3ccc(F)cc3)c(=O)[nH]c2c1,94%,?,-3%,11%,4µM*
CNC(=S)N1N=C(c2ccc(C)cc2)CC1c1ccc(Cl)cc1 (configuration not stated),-19%,9.2µM*,-8%,-5%,?
CC(C)(C)c1ccc(S(=O)(=O)N2CCN(C(=O)C3CCC3)CC2)cc1,66%,?,9%,1%,4.5µM*
CCCn1c(C)cc(C(=O)Cn2nnc3ccccc3c2=O)c1C,-12%,?,-5%,-1%,14µM*
CC(C)Oc1ccc(CNS(=O)(=O)c2ccc(-c3cc(C(F)(F)F)on3)s2)cc1,.,22%[46.1 µM],.,2%,.
COc1cccc(CN2CCCC(C(=O)c3ccc4c(c3)OCO4)C2)c1OC (configuration not stated),23%,-14%[46.1 µM],-6%,0%,11µM*
O=c1c2c(-c3ccccc3)csc2ncn1/N=C/c1cccc([N+](=O)[O-])c1O,-32%,-9%[46.1 µM],20µM*,1%,?
Cc1ccnc(NC(=O)c2sc3ccccc3c2Cl)c1,-20%,?,-10%,-3%,1.6µM*
COc1ccccc1CN1CCCC(C(=O)c2ccccc2SC)C1 (configuration not stated),10%,?,-16%,-3%,10µM*
CC(=O)N1CCc2c(sc3c2c(=O)n(CCc2ccccc2)c(=O)n3Cc2ccc(F)cc2)C1,.,.,.,16%,?
CC(=NNC(=S)Nc1ccc(C)cc1)c1ccccn1,.,?,8%,.,?
COC(=O)N[C@H](c1ccccc1)C(C(=O)OC)C(=O)OC,.,.,.,.,28%[14.2 µM]
CC(=O)Nc1ccc(/C(C)=N/Nc2nc(Nc3cccc4ccccc34)nc(N3CCOCC3)n2)cc1,96%,?,10%,3%,1.4µM*
COc1ccc(Cc2[nH]n3c(=O)cc(C)nc3c2-c2ccccc2)cc1,-6%,-7%[46.1 µM],22%,0%,?
S=C(NCCc1ccccc1)NC1CC2CCC(C1)N2Cc1ccccc1 (configuration not stated),11%,?,-4%,0%,?
COc1ccccc1CNC(=O)CN1N=C(c2ccccc2)CCC1=O,.,-3%[46.1 µM],.,1%,.
CN(C)CCNC(=O)COc1ccc(C23CC4CC(CC(C4)C2)C3)cc1,66%,?,-12%,?,4µM*
COc1ccc(NC(=O)Nc2nnc(-c3cccs3)s2)cc1,-30%,.,14%,-2%,2%
CCOc1ccc(C(=O)N2CCc3cc(OC)c(OC)cc3C2COc2ccc3c(C)cc(=O)oc3c2)cc1OCC (configuration not stated),.,6%[46.1 µM],.,-3%,?
CCCNCC1COc2ccccc2O1 (configuration not stated),-17%,-5%,7%,-11%,12%
Cc1cccc(C)c1OCc1cc(C(=O)N2CCN(c3ccccc3)CC2C)no1 (configuration not stated),45%,?,-29%,6%,13µM*
CC(=O)OC1CC(OC2C(O)CC(OC3C(O)CC(OC4CCC5(C)C(CCC6C5CC(O)C5(C)C(C7=CC(=O)OC7)CCC65O)C4)OC3C)OC2C)OC(C)C1OC1OC(CO)C(O)C(O)C1O (configuration not stated),.,.,14%,.,.
O=C(COc1ccc(/C=N/NC(=O)c2cc3ccccc3o2)cc1Cl)Nc1ccccc1,-15%,8.9µM*,3%,-7%,?
COc1cc2c(cc1OC)[C@@H]1O[C@](c3ccsc3)(C2)Oc2cc(C)n(Cc3ccccc3)c(=O)c21,.,.,.,.,-14%[14.2 µM]
COC(=O)C1=C(C(=O)OC)SC2(S1)C(C(=O)OC)=C(C(=O)OC)Sc1c2ssc1=O,.,11µM*,28µM*,.,?
O=C(CN1CCCCC1)Nc1cc(Cl)ccc1Cl,-19%,6%,11%,-8%,14%
CC(Oc1ccccc1)C(=O)N=Nc1c(O)[nH]c2ccc([N+](=O)[O-])cc12 (configuration not stated),-44%,.,32µM*,5%,.
